Results: PubChem BioAssay AID1508601 (ICCB-Longwood Screening Facility, Harvard Medical School, 2020)
Among all 5,700 compounds or so, about 85 (1%) were called active. Rule as the data show it: active = p53-positive nuclei above about 36% (passing the limit was not always enough); inactive = the rest. Only a selection was taken, and actives are over-represented in it overall. Peptide text beside a SMILES is read from it.

Key:
[1] = p53 stabilisation in HPV-positive human cells, imaging, p53-positive nuclei imaging, 24 h, 48 h (AID 1508601); details: 24/48 h
[2] = target: Cellular tumor antigen p53 (Homo sapiens) (UniProt P04637); experiment: as above; details: 24/48 h, stronger effect = higher value
[3] = measured here: cell number at 24 h, Library stock concentration: 3.33 mM
[4] = measured here: cell number at 48 h, Library stock concentration: 3.33 mM
[5] = Library stock concentration: 3.33 mM
[6] = measured here: p53 positive nuclei at 24 h, Library stock concentration: 3.33 mM
[7] = measured here: cell number at 24 h, concentration not given here
[8] = measured here: cell number at 48 h, concentration not given here
[9] = measured here: p53 positive nuclei at 24 h, concentration not given here

Cellular tumor antigen p53 (Homo sapiens), sequence (P04637 whole entry, looked up): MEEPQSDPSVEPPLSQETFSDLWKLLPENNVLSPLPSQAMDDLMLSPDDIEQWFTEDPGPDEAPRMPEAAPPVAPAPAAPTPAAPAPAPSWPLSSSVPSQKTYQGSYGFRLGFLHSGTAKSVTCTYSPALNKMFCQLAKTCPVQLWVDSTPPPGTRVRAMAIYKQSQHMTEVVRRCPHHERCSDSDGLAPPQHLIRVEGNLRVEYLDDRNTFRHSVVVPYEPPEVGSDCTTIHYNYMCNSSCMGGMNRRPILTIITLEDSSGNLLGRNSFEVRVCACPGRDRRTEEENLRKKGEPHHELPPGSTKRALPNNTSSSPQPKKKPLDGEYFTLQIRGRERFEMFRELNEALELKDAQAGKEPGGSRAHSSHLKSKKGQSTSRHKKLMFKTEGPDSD

For `CC(C)CC(NC(=O)CNC(=O)c1cc(Cl)ccc1Cl)B(O)O` (stereo not given), the nuclei count, normalised [1, 3] was 50.2%, the nuclei count, normalised [1, 4] was 43.3% and the p53-positive nuclei, normalised [2, 5] was 98% (active). The p53-positive nuclei, normalised [2, 6] was 94%.

For `CC(C)CC(NC(=O)CNC(=O)c1cc(Cl)ccc1Cl)B1OC(=O)CC(CC(=O)O)(C(=O)O)O1` (stereo not given), the nuclei count, normalised [1, 3] was 46.4%, the nuclei count, normalised [1, 4] was 36.8% and the p53-positive nuclei, normalised [2, 5] was 97.7% (active). The p53-positive nuclei, normalised [2, 6] was 101%.

For `CNC(=O)C(c1ccccc1)N1CCc2cc(OC)c(OC)cc2C1CCc1ccc(C(F)(F)F)cc1` (stereo not given), the nuclei count, normalised [1, 3] was 107%, the nuclei count, normalised [1, 4] was 104% and the p53-positive nuclei, normalised [2, 5] was -0.362% (inactive). For the same compound, the p53-positive nuclei, normalised [2, 6] was -0.539%.

With `Cc1occc1C(=O)Nc1ccccc1C(=O)N(C)Cc1ccccn1` the nuclei count, normalised [1, 7] was 96.8%, the nuclei count, normalised [1, 8] was 105% and the p53-positive nuclei, normalised ([2]; concentration not given here) was 0.23% (inactive). For the same compound, the p53-positive nuclei, normalised [2, 9] was 0.178%.

With `O=C(c1ccccc1-c1nn[nH]n1)N1CCc2[nH]cnc2C1c1ccccn1` (stereo not given) the nuclei count, normalised [1, 7] was 101%, the nuclei count, normalised [1, 8] was 107% and the p53-positive nuclei, normalised ([2]; concentration not given here) was -0.169% (inactive). The p53-positive nuclei, normalised [2, 9] was -0.0711%.

With `O=C(OC[C@@H]1O[C@H]1c1ccccc1)Oc1ccc([N+](=O)[O-])cc1` the nuclei count, normalised [1, 7] was 101%, the nuclei count, normalised [1, 8] was 105% and the p53-positive nuclei, normalised ([2]; concentration not given here) was -0.0534% (inactive). It also gave a p53-positive nuclei, normalised [2, 9] of -0.0466%.

With `COc1ccc(CC(NC(=O)C(C)NC(=O)CN2CCOCC2)C(=O)NC(Cc2ccccc2)C(=O)[C@@]2(C)CO2)cc1` (stereo not given in full) the nuclei count, normalised ([1]; measured here: cell number at 24 h, Library stock concentration: 46 uM) was 107%, the nuclei count, normalised ([1]; measured here: cell number at 24 h, Library stock concentration: 278 uM) was 109% and the nuclei count, normalised ([1]; measured here: cell number at 24 h, Library stock concentration: 1.67 mM) was 57.1%. For the same compound, the nuclei count, normalised ([1]; measured here: cell number at 24 h, Library stock concentration: 10 mM) was 52.6%, the nuclei count, normalised ([1]; measured here: cell number at 48 h, Library stock concentration: 46 uM) was 113% and the nuclei count, normalised ([1]; measured here: cell number at 48 h, Library stock concentration: 278 uM) was 113%. The nuclei count, normalised ([1]; measured here: cell number at 48 h, Library stock concentration: 1.67 mM) was 43.8%, the nuclei count, normalised ([1]; measured here: cell number at 48 h, Library stock concentration: 10 mM) was 39.6% and the p53-positive nuclei, normalised ([2]; Library stock concentration: 46 uM) was -0.326% (inactive). The p53-positive nuclei, normalised ([2]; Library stock concentration: 278 uM) was 0.734% (inactive), the p53-positive nuclei, normalised ([2]; Library stock concentration: 1.67 mM) was 103% (active) and the p53-positive nuclei, normalised ([2]; Library stock concentration: 10 mM) was 102% (active). For the same compound, the p53-positive nuclei, normalised ([2]; measured here: p53 positive nuclei at 24 h, Library stock concentration: 46 uM) was -0.151%, the p53-positive nuclei, normalised ([2]; measured here: p53 positive nuclei at 24 h, Library stock concentration: 278 uM) was 0.483% and the p53-positive nuclei, normalised ([2]; measured here: p53 positive nuclei at 24 h, Library stock concentration: 1.67 mM) was 146%. The p53-positive nuclei, normalised ([2]; measured here: p53 positive nuclei at 24 h, Library stock concentration: 10 mM) was 144%.

For `COc1ccc(CC(NC(=O)C(C)NC(=O)CN2CCOCC2)C(=O)NC(Cc2ccccc2)C(=O)[C@]2(C)CO2)cc1` (stereo not given in full), the nuclei count, normalised [1, 3] was 46%, the nuclei count, normalised [1, 4] was 38.7% and the p53-positive nuclei, normalised [2, 5] was 106% (active). For the same compound, the p53-positive nuclei, normalised [2, 6] was 126%.

With `CC(C)CC(CC(=O)NO)C(=O)NC(Cc1ccc2ccccc2c1)C(=O)NC(C)C(=O)NCCN` (stereo not given) the nuclei count, normalised [1, 3] was 109%, the nuclei count, normalised [1, 4] was 104% and the p53-positive nuclei, normalised [2, 5] was 0.0444% (inactive). For the same compound, the p53-positive nuclei, normalised [2, 6] was -0.208%.

In the case of `COC(=O)C(Cc1ccccc1)NC(=O)C(N)CC(=O)O` (stereo not drawn) (H-Asp-Phe-OMe; configuration not given here), the nuclei count, normalised [1, 3] is reported as 101%, the nuclei count, normalised [1, 4] is reported as 94.9% and the p53-positive nuclei, normalised [2, 5] is reported as -0.0669% (inactive). For the same compound, the p53-positive nuclei, normalised [2, 6] was -0.12%.

With `COCC(NC(=O)c1cnc(C)s1)C(=O)NC(COC)C(=O)NC(Cc1ccccc1)C(=O)C1(C)CO1` (stereo not given) the nuclei count, normalised [1, 3] was 50.4%, the nuclei count, normalised [1, 4] was 40.7% and the p53-positive nuclei, normalised [2, 5] was 96.5% (active). For the same compound, the p53-positive nuclei, normalised [2, 6] was 116%.

For `COC(=O)[C@H](Cc1ccccc1)NC(=O)[C@@H](N)CC(=O)O` (H-Asp-Phe-OMe), the nuclei count, normalised [1, 7] was 91.1%, the nuclei count, normalised [1, 8] was 92% and the p53-positive nuclei, normalised ([2]; concentration not given here) was -0.024% (inactive). For the same compound, the p53-positive nuclei, normalised [2, 9] was -0.251%.
